These entries were drawn from the full list.
aSyn UTR act – Activators via SNCA 5'UTR binding, MLPCN | actives 7.1% (n = 300,000) | alpha-synuclein 5'UTR reporter, activators screen | activity score, % (tested at 7.5 µM), hits read low | AID 1814, 2009; in the data active = activity score below about -60%
Numbers stand for hits; 0 = inactive.

SMILES | aSyn UTR act
Nc1c(C(=O)Nc2ccc3c(c2)OCCO3)nnn1Cc1cccc(F)c1 | -176
CCCOC(=O)c1ccc(NC(=O)CC(C)(C)C)cc1 | -109
CCOc1ccc(C2=Nc3ccc(Br)cc3C(c3ccc(N4CCOCC4)cc3)=NN2)cc1 | -66.4
C=CCSc1ncc(C(=O)OCC)c(N)n1 | -101
COc1ccc(C2=NN(CN3C(=O)C(=O)c4ccccc43)C(c3cccc([N+](=O)[O-])c3)C2)cc1 (stereo unspecified) | -70.3
CCc1nonc1NC(=O)c1oc2ccccc2c1C | -75.1
O=C(c1ccc(-c2ccc([N+](=O)[O-])cc2)o1)N1CCCCC1 | -106
O=c1c(-c2ccc3c(c2)OCCO3)coc2c(CN3CCOCC3)c(O)ccc12 | -94
C/C(=N/NC(=O)c1ccoc1C)C12CC3CC(CC(C3)C1)C2 | -158
COC(=O)c1ccc(NC(=O)CNc2ccccc2)cc1 | -99
c1ccc(COc2ccc3nocc3c2)cc1 | -104
CCN(CC)c1ccc(/C=N/NC(=O)OC(C)(C)C)cc1 | -153
O=C(NC1CC1)c1sc2cc(Cl)ccc2c1Cl | -96.6
CC(=O)c1c(C)[nH]c(C(=O)NCCc2c[nH]c3ccccc23)c1C | -89
CCc1ccc(NC(=O)[C@H](C)NC(=O)C2CCN(C(=O)[C@@H](N)Cc3ccccc3)CC2)cc1 | -84
Cc1ccc(NC(=O)c2cnccn2)nc1 | -78
Oc1c(CN2CCOCC2)cc(COCc2ccccc2)c2cccnc12 | 0
CC1CN(c2ccc([N+](=O)[O-])c(NCCOc3ccc(Cl)cc3)c2)CC(C)N1 (stereo unspecified) | 0
CCCc1cc(C(=O)Nc2cccc(Cl)c2C)no1 | -150.0
C/C(=N\NC(=O)c1ccccc1C)c1ccc(NC(=O)c2cccs2)cc1 | -148
CSc1ccc(COC(=O)c2cc([N+](=O)[O-])ccc2N2CCOCC2)cc1 | 0
Cc1ccc(-c2csc(C(C#N)=C3CCCC3)n2)cc1 | -236
Cc1oc2ccc(O)cc2c1C(=O)c1ccc(Br)cc1 | -62
CCOC(=O)c1sc(=NC(=O)CCSc2ccccc2)n(C)c1C | -146
CCSc1nnc(-c2ccc(Cl)cc2Cl)o1 | -259.9
SMILES | aSyn UTR act
N#CCc1ccc(NC(=O)Nc2cccc(Cl)c2)cc1 | -143.0
N/C(=N\c1nc2ccccc2o1)NC(=O)c1ccccc1Br | -184.3
O=C(/C=C/c1ccc(Cl)c(Cl)c1)NC1=NCCS1 | -104
N=c1oc2cc(O)ccc2cc1C(=O)Nc1ccc(F)cc1 | -148
OC(CNc1ncnc2sccc12)c1ccccc1 (stereo unspecified) | -97
Brc1cc(Br)c2nc(-c3cccs3)ccc2c1 | -157
Cc1cc(C(=O)Nc2cnc3ccccc3c2)ccc1[N+](=O)[O-] | -131.8
Cn1cc(/C=N/n2cnc3scc(-c4ccc(Cl)cc4)c3c2=O)c2ccccc21 | 0
CCOC(=O)c1cnc(SCc2ccccc2)nc1N | -183
N#C/C(=C(/O)c1cccc(F)c1)c1nc2ccccc2s1 | -149
Cc1cccc(NC(=S)N2N=CCC2c2ccccc2)c1 (stereo unspecified) | -125
O=C(/C=C/c1c(F)cccc1Cl)Nc1nc2ccccc2[nH]1 | -314
O=C(CCc1ccccc1)Nc1c(F)cccc1F | -133
O=C1C=C(c2cccs2)C[C@H](c2ccccc2)[C@H]1n1nnc([N+](=O)[O-])n1 | 0
Cc1nn(-c2ccccc2)cc1C(=S)Nc1ccccc1 | -171
Cc1ccccc1OCc1nc2ccccc2c(=O)n1/N=C/c1ccco1 | -66
Cc1ccc(C(=O)Nc2ccccc2Sc2ccccc2)cc1 | -62
COc1ccc(N=Nc2n(C)c3ccccc3[n+]2C)cc1 | 0
CCOc1ccc(Nc2cc(C)c3ccccc3n2)cc1 | -85
Cc1cccc(C=Nc2ccccc2C(N)=O)c1 | -69.8
C=CCc1cccc(/C=N/NC(=O)CNc2ccccc2)c1O | 0
CCOc1ccc(NC(=S)Nc2cccc3cnccc23)cc1 | -89
COc1ccc2cc(C(=O)N3CCc4ccccc43)[nH]c2c1 | -121.8
CCCCCCOC(=O)c1ccc(OC(=O)c2cccnc2)cc1 | -101.4
Cc1cccc(-c2nc(C#N)c(N3CCCCC3)o2)c1 | -186.8
SMILES | aSyn UTR act
COc1cccc(NC(=O)c2cnn(-c3ccccc3)c2C)c1 | -91
Cc1ccc(/C=N/NC(=O)c2ccoc2C)s1 | -120
CN(C)CCn1c(NC(=O)c2ccc(Cl)cc2)nc2ccccc21 | -239
O=C(Nc1ccc(N2CCN(C(=O)c3ccccc3)CC2)cc1)c1ccc(Br)o1 | -69
C(=N\Nc1nc2ccccc2[nH]1)/c1c[nH]c2ccccc12 | -224
CC(C)OC(=O)c1ccc(N2CCN(c3ccccc3F)CC2)nc1 | -68
C/C(=N\NC(=O)c1ccc2c(c1)OCO2)c1ccc(O)cc1 | -64.5
CC[n+]1c(/C=C/Nc2ccccc2)sc2ccccc21 | -83
Cc1cccc(N2CCN(C(=O)NC3CCCCC3)CC2)c1C | -95
CCCCN1C(=O)/C(=C/C=C2/CC(C)(C)CN2C)SC1=S | -134
Oc1[nH]c2ccccc2c1C=Nc1ccc2c(c1)OCCO2 | -76
COc1ccc(/C=N/Nc2nccnc2Cl)c(OC)c1 | -111
C(=C\c1ccccc1)/C=N/N1CCN(c2ccccn2)CC1 | -153
O=C(CC1CCCCC1)NCc1ccccc1Cl | -107.2
CC/C(=N\NC(=O)c1c[nH]c2ccccc12)c1cccs1 | -122
COc1ccc2nc(-n3c(O)c(C4=c5ccccc5=NC4=O)[nH]c3=S)sc2c1 | -74
CCN(CC)c1ccc(N=Cc2ccc([N+](=O)[O-])o2)cc1 | -80
O=C(N/N=C\c1cn[nH]c1-c1ccccc1)c1cccnc1 | -67
Cc1nn(-c2ccc(Cl)nn2)c(=O)c2ccccc12 | -89
Cc1nonc1C1CCCN1C(=O)c1cc(COc2ccc(F)cc2F)on1 (stereo unspecified) | -126
CC(=O)c1cccc(NC(=O)CSc2ccc(-c3ccccn3)nn2)c1 | 0
COc1ccc(OC)c(/C=C2\SC(=S)N(Cc3cccnc3)C2=O)c1 | -62
O=C(CCl)NN1C(=O)NC(c2ccccc2)(c2ccccc2)C1=O | -86
CCC(Sc1nnnn1C)C(=O)Nc1ccc(C(C)=O)cc1 (stereo unspecified) | -73.4
COc1ccc(C(=O)/C=C/c2ccc(OC)cc2OC)c(O)c1 | -283
SMILES | aSyn UTR act
CCOC(=O)c1[nH]c(C)c(C(=O)Nc2ccc(C)c(Cl)c2)c1C | -92
O=C(NCCc1ccc(F)cc1)Nc1ccc2c(c1)OCO2 | -139
CC(C)OC(=O)c1cc2ccccc2oc1=O | -66.5
COC(=O)c1sc(NC(=S)NC(=O)c2ccccc2)nc1C | -198
CCOC(=O)C1CCCN(C(=O)c2ccc3oc(Cc4ccccc4)nc3c2)C1 (stereo unspecified) | -207
O=C(O)c1ccccc1C(=O)Nc1ccccc1NC(=O)c1ccccc1C(=O)O | -126
c1ccc(Sc2ncnc3c2oc2ccccc23)nc1 | -194.6
O=C(/C=C/c1ccco1)Nc1ccc(N2CCCC2)cc1 | -207
COc1ccc(OC)c(NC(=O)c2nc3ccccc3s2)c1 | -168.0
COc1ccc(-c2csc(NC(=O)c3ccoc3C)n2)cc1 | -124
CN1CCN(/N=C/c2ccc(-c3ccc([N+](=O)[O-])cc3Cl)o2)CC1 | -103.6
Cc1nc2ccc(NC(=O)c3cc(Cl)ccn3)cc2s1 | -74
O=C(CC(=O)c1ccccc1)Nc1ccccc1 | -110
Cc1ccc(C(=O)N2CCc3ccccc32)o1 | -94
Oc1ccccc1C1CC(c2cccs2)=NC(c2cccc(Br)c2)N1 (stereo unspecified) | -87
N/C(=N\O)c1ccc(N2CCN(c3ncccc3C(F)(F)F)CC2)nc1 | -98
COc1ccccc1/C=C/c1nc2ccccc2c(=O)o1 | -107
Cc1cc(C)cc(NC(=O)Nc2ccc(N3CCCCC3)cc2)c1 | -153
